Measured values published in PubChem BioAssay (NCATS).
Records with an inconclusive call do not appear. Calls of active or inactive are those of the source. Calls come from the whole dose curve; as a rule, active = well fitted curve in the direction sought with a large enough effect; inconclusive = small, poorly fitted or top-dose-only effect, or another doubt; inactive = no such curve, though single readings can be large; an effect the other way counts as inactive or inconclusive.

How the values were obtained:
NIH3T3 [1] = assay: Cytotoxic Profiling of Annotated Libraries Using Quantitative High-Throughput Screening (AID 1296008); details: Five cell lines viability, CellTiter-Glo ATP luminescence, 48-72 h; hits give low values; note: nearly all actives have a fitted effect of over 60% in size
How it was run: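 Cytotoxicity was measured as CellTiter-Glo ATP luminescence, read after 10 min at room temperature. Compound treatment of the cells lasted 48 or 72 hr at 37 degrees Celsius in a qHTS format.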

HEK293T [2] = assay: qHTS assay to identify novel small-molecules to repurpose for Merkel cell carcinoma treatment (AID 1296009); details: MCC and control cell lines, CellTiter-Glo viability, 72 h; at 44.8 µM (top of the series) unless noted; note: nearly all actives have a fitted effect of over 60% in size
How it was run: (§1)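 72 hr, 37 degree celsius; NPC 8-pt / MIPE 11-pt dose response; compound pinned in DMSO; CellTiter-Glo, 10 min RT, luminescence; normalized to no-cell and DMSO controls.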

MCC-13 = assay: as above; details: MCC and control cell lines, CellTiter-Glo viability, 72 h; series mostly up to 46 µM
How it was run: as §1

MCC-26 = assay: as above; details: MCC and control cell lines, CellTiter-Glo viability, 72 h; series mostly up to 46 µM
How it was run: as §1

MKL-1 = assay: as above; details: MCC and control cell lines, CellTiter-Glo viability, 72 h; series mostly up to 46 µM
How it was run: as §1

MKL-2 = assay: as above; details: MCC and control cell lines, CellTiter-Glo viability, 72 h; series mostly up to 46 µM
How it was run: as §1

UISO = assay: as above; details: MCC and control cell lines, CellTiter-Glo viability, 72 h; series mostly up to 46 µM
How it was run: as §1

WaGa = assay: as above; details: MCC and control cell lines, CellTiter-Glo viability, 72 h; series mostly up to 46 µM
How it was run: as §1

C33A = assay: Primary qHTS to identify gynecologic anti-cancer compounds using libraries of approved drugs and bioactive compounds (AID 1345084); details: Gynecologic cancer cell panel viability, ATPlite luminescence, 48 h; series mostly up to 57.5 µM; note: nearly all actives have a fitted effect of over 55% in size
How it was run: (§2)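 Five-concentration response, 48 h; readout is ATP-driven luciferase luminescence.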

CAOV3 = assay: as above; details: Gynecologic cancer cell panel viability, ATPlite luminescence, 48 h; series mostly up to 57.5 µM
How it was run: as §2

Es-2 = assay: as above; details: Gynecologic cancer cell panel viability, ATPlite luminescence, 48 h; series mostly up to 57.5 µM
How it was run: as §2

HeLa = assay: as above; details: Gynecologic cancer cell panel viability, ATPlite luminescence, 48 h; series mostly up to 57.5 µM
How it was run: as §2

Hek293T [3] = assay: as above; details: Gynecologic cancer cell panel viability, ATPlite luminescence, 48 h, control line for the selectivity index; series mostly up to 57.5 µM
How it was run: as §2

JEG-3 = assay: as above; details: Gynecologic cancer cell panel viability, ATPlite luminescence, 48 h; series mostly up to 57.5 µM
How it was run: as §2

OV90 = assay: as above; details: Gynecologic cancer cell panel viability, ATPlite luminescence, 48 h; series mostly up to 57.5 µM
How it was run: as §2

PA-1 = assay: as above; details: Gynecologic cancer cell panel viability, ATPlite luminescence, 48 h; series mostly up to 57.5 µM
How it was run: as §2

SKOV3 = assay: as above; details: Gynecologic cancer cell panel viability, ATPlite luminescence, 48 h; series mostly up to 57.5 µM
How it was run: as §2

NIH3T3 [4] = assay: qHTS assay to identify novel small-molecules to repurpose for Merkel cell carcinoma treatment (AID 1296009); details: MCC and control cell lines, CellTiter-Glo viability, 72 h; at 44.8 µM (top of the series) unless noted; note: nearly all actives have a fitted effect of over 60% in size
How it was run: as §1

CASKI = assay: Primary qHTS to identify gynecologic anti-cancer compounds using libraries of approved drugs and bioactive compounds (AID 1345084); details: Gynecologic cancer cell panel viability, ATPlite luminescence, 48 h; series mostly up to 57.5 µM; note: nearly all actives have a fitted effect of over 55% in size
How it was run: as §2
% is set by controls: 0 for no effect and ±100 for the full control effect.

CCCOC(=O)c1ccc(N)cc1
inactive: max response (NIH3T3 [1]) -2.69% | outcome (HEK293T [2]) | outcome (MCC-13) | outcome (MCC-26) | outcome (MKL-1) | outcome (MKL-2) | outcome (UISO) | outcome (WaGa) | outcome (C33A) | outcome (CAOV3) | outcome (Es-2) | outcome (HeLa) | outcome (Hek293T [3]) | outcome (JEG-3) | Potency (OV90) | outcome (PA-1) | outcome (SKOV3)

Cc1ncc(CO)c(CN)c1O
inactive: outcome (NIH3T3 [1]) | outcome (MCC-13) | outcome (MCC-26) | outcome (MKL-1) | outcome (MKL-2) | outcome (NIH3T3 [4]) | outcome (UISO) | outcome (WaGa) | outcome (C33A) | outcome (CAOV3) | outcome (CASKI) | outcome (Es-2) | outcome (HeLa) | outcome (Hek293T [3])

CCOC(=O)[C@H](CCc1ccccc1)N[C@@H](C)C(=O)N1Cc2cc(OC)c(OC)cc2C[C@H]1C(=O)O
inactive: max response (NIH3T3 [1]) 2.92% | outcome (HEK293T [2]) | outcome (MCC-13) | outcome (MCC-26) | outcome (MKL-1) | outcome (MKL-2) | outcome (UISO) | outcome (WaGa) | outcome (C33A) | outcome (CAOV3) | outcome (CASKI) | outcome (Es-2) | outcome (HeLa) | outcome (Hek293T [3]) | outcome (JEG-3) | Potency (OV90) | outcome (PA-1) | outcome (SKOV3)

CC(C(=O)O)c1ccc2c(c1)Cc1cccnc1O2 (stereo not drawn)
inactive: max response (NIH3T3 [1]) -7.1% | outcome (HEK293T [2]) | outcome (MCC-13) | outcome (MKL-1) | outcome (MKL-2) | outcome (UISO) | outcome (WaGa) | outcome (C33A) | outcome (CAOV3) | outcome (CASKI) | outcome (Es-2) | outcome (HeLa) | outcome (Hek293T [3]) | outcome (JEG-3) | Potency (OV90) | outcome (PA-1) | outcome (SKOV3)

COc1ccc(-c2cc(=O)c3c(O)cc(O[C@@H]4O[C@H](CO[C@@H]5O[C@@H](C)[C@H](O)[C@@H](O)[C@H]5O)[C@@H](O)[C@H](O)[C@H]4O)cc3o2)cc1O
inactive: max response (NIH3T3 [1]) -0.449% | outcome (HEK293T [2]) | outcome (MCC-13) | outcome (MKL-1) | outcome (MKL-2) | outcome (UISO) | outcome (WaGa) | outcome (C33A) | outcome (CASKI) | outcome (Es-2) | outcome (HeLa) | outcome (Hek293T [3]) | outcome (JEG-3) | Potency (OV90) | outcome (PA-1) | outcome (SKOV3)

Cc1cccc(C)c1NC(=O)CC12CCCN1CCC2
inactive: max response (NIH3T3 [1]) -1.1% | outcome (HEK293T [2]) | outcome (MCC-13) | outcome (MCC-26) | outcome (MKL-1) | outcome (MKL-2) | outcome (UISO) | outcome (WaGa) | outcome (C33A) | outcome (CAOV3) | outcome (CASKI) | outcome (Es-2) | outcome (HeLa) | outcome (Hek293T [3]) | outcome (JEG-3) | Potency (OV90) | outcome (PA-1) | outcome (SKOV3)

CCCCCCCCCCCCCCCCN
inactive: max response (NIH3T3 [1]) -1.53% | outcome (HEK293T [2]) | outcome (MCC-13) | outcome (MCC-26) | outcome (MKL-1) | outcome (MKL-2) | outcome (UISO) | outcome (WaGa) | outcome (C33A) | outcome (CAOV3) | outcome (CASKI) | outcome (Es-2) | outcome (HeLa) | outcome (JEG-3) | Potency (OV90) | outcome (PA-1) | outcome (SKOV3)

CN(C(=O)c1c(O)c2ccccc2n(C)c1=O)c1ccccc1
inactive: outcome (NIH3T3 [1]) | outcome (MCC-13) | outcome (MCC-26) | outcome (MKL-1) | outcome (MKL-2) | outcome (NIH3T3 [4]) | outcome (UISO) | outcome (WaGa) | outcome (C33A) | outcome (CAOV3) | outcome (CASKI) | outcome (Es-2) | outcome (HeLa) | outcome (Hek293T [3]) | outcome (JEG-3) | Potency (OV90) | outcome (PA-1) | outcome (SKOV3)

Cc1ccccc1N=Nc1ccc(N=Nc2c(O)ccc3ccccc23)c(C)c1
inactive: max response (NIH3T3 [1]) 0.522% | outcome (HEK293T [2]) | outcome (MCC-13) | outcome (MCC-26) | outcome (MKL-1) | outcome (MKL-2) | outcome (WaGa) | outcome (C33A) | outcome (CAOV3) | outcome (CASKI) | outcome (Es-2) | outcome (HeLa) | outcome (Hek293T [3]) | outcome (JEG-3) | Potency (OV90) | outcome (PA-1) | outcome (SKOV3)

OC[C@@H](O)[C@@H](O)[C@H](O)[C@H](O)CO
inactive: max response (NIH3T3 [1]) -8.98% | outcome (HEK293T [2]) | outcome (MCC-13) | outcome (MCC-26) | outcome (MKL-1) | outcome (MKL-2) | outcome (UISO) | outcome (WaGa) | outcome (C33A) | outcome (CAOV3) | outcome (CASKI) | outcome (Es-2) | outcome (HeLa) | outcome (JEG-3) | Potency (OV90) | outcome (PA-1) | outcome (SKOV3)

CC(=O)N(CC(O)CN(C(C)=O)c1c(I)c(C(=O)NCC(O)CO)c(I)c(C(=O)NCC(O)CO)c1I)c1c(I)c(C(=O)NCC(O)CO)c(I)c(C(=O)NCC(O)CO)c1I (stereo not drawn)
inactive: outcome (NIH3T3 [1]) | outcome (MCC-13) | outcome (MCC-26) | outcome (MKL-1) | outcome (MKL-2) | outcome (NIH3T3 [4]) | outcome (UISO) | outcome (WaGa) | outcome (C33A) | outcome (CAOV3) | outcome (CASKI) | outcome (Es-2) | outcome (HeLa) | outcome (Hek293T [3]) | outcome (JEG-3) | Potency (OV90) | outcome (PA-1) | outcome (SKOV3)

CN[C@@H]1[C@@H](O)[C@@H](O[C@@H]2[C@H](O)[C@H](O[C@H]3OC(CN)=CC[C@H]3N)[C@@H](N)C[C@H]2N)OCC1(C)O (stereo partly drawn)
inactive: max response (NIH3T3 [1]) 2.74% | outcome (MCC-13) | outcome (MCC-26) | outcome (MKL-1) | outcome (MKL-2) | outcome (UISO) | outcome (WaGa) | outcome (C33A) | outcome (CAOV3) | outcome (CASKI) | outcome (Es-2) | outcome (HeLa) | outcome (Hek293T [3]) | outcome (JEG-3) | Potency (OV90) | outcome (PA-1) | outcome (SKOV3)

CCc1cccc(CC)c1NC(=O)CN(CC(=O)O)CC(=O)O
inactive: max response (NIH3T3 [1]) -0.454% | outcome (MCC-13) | outcome (MKL-1) | outcome (MKL-2) | outcome (UISO) | outcome (WaGa) | outcome (C33A) | outcome (CAOV3) | outcome (CASKI) | outcome (Es-2) | outcome (HeLa) | outcome (Hek293T [3]) | outcome (JEG-3) | Potency (OV90) | outcome (PA-1) | outcome (SKOV3)

Nc1ccc(C(=O)Oc2ccccc2)c(O)c1
inactive: outcome (NIH3T3 [1]) | outcome (MCC-13) | outcome (MCC-26) | outcome (MKL-1) | outcome (MKL-2) | outcome (NIH3T3 [4]) | outcome (UISO) | outcome (WaGa) | outcome (C33A) | outcome (CAOV3) | outcome (CASKI) | outcome (Es-2) | outcome (HeLa) | outcome (Hek293T [3]) | outcome (JEG-3) | Potency (OV90) | outcome (PA-1) | outcome (SKOV3)
